Source: ChEMBL document CHEMBL2218924, “A broad activity screen in support of a chemogenomic map for kinase signalling research and drug discovery” (Biochem J, 2013)

Legend:
[1] = biological target: Rho-associated protein kinase 2 (Homo sapiens) (UniProt O75116); conditions: at 1 µM
[2] = biological target: Rho-associated protein kinase 2 (Homo sapiens) (UniProt O75116); conditions: at 10 µM
[3] = biological target: Proto-oncogene tyrosine-protein kinase receptor Ret (Homo sapiens) (UniProt P07949); conditions: at 1 µM
[4] = biological target: Proto-oncogene tyrosine-protein kinase receptor Ret (Homo sapiens) (UniProt P07949); conditions: at 10 µM
[5] = biological target: Macrophage-stimulating protein receptor (Homo sapiens) (UniProt Q04912); conditions: at 1 µM
[6] = biological target: Macrophage-stimulating protein receptor (Homo sapiens) (UniProt Q04912); conditions: at 10 µM
[7] = biological target: Proto-oncogene tyrosine-protein kinase ROS (Homo sapiens) (UniProt P08922); conditions: at 1 µM
[8] = biological target: Proto-oncogene tyrosine-protein kinase ROS (Homo sapiens) (UniProt P08922); conditions: at 10 µM
[9] = biological target: T1, Tyrosine-protein kinase receptor TYRO3 (Homo sapiens) (UniProt Q06418); conditions: at 1 µM
T1 sequence (whole entry): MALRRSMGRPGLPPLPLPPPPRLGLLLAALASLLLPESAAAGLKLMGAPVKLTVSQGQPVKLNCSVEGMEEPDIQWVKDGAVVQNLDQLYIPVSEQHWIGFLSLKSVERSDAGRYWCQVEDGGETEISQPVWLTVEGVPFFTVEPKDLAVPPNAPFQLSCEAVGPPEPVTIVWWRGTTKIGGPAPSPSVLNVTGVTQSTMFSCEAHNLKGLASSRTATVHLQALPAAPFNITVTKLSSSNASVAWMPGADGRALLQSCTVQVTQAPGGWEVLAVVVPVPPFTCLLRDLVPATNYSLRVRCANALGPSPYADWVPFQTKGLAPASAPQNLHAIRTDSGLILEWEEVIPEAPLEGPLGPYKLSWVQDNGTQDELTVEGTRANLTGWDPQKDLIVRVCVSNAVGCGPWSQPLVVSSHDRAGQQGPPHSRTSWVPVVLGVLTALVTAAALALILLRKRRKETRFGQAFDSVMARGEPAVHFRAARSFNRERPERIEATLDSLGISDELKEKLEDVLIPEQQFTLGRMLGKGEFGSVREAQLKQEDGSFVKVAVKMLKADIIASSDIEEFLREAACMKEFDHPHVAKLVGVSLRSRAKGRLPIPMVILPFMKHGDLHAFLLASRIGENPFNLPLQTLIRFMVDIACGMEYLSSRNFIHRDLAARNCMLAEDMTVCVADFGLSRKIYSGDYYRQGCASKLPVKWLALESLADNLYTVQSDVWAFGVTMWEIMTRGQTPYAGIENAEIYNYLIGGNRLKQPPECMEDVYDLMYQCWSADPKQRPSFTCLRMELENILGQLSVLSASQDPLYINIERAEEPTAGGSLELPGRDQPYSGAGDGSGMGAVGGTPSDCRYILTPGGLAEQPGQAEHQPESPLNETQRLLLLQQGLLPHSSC

[10] = biological target: T1, Tyrosine-protein kinase receptor TYRO3 (Homo sapiens); conditions: at 10 µM
[11] = biological target: Ribosomal protein S6 kinase alpha-1 (Homo sapiens) (UniProt Q15418); conditions: at 1 µM
[12] = biological target: Ribosomal protein S6 kinase alpha-1 (Homo sapiens) (UniProt Q15418); conditions: at 10 µM
[13] = biological target: Ribosomal protein S6 kinase alpha-3 (Homo sapiens) (UniProt P51812); conditions: at 1 µM
[14] = biological target: Ribosomal protein S6 kinase alpha-3 (Homo sapiens) (UniProt P51812); conditions: at 10 µM
[15] = biological target: Ribosomal protein S6 kinase alpha-2 (Homo sapiens) (UniProt Q15349); conditions: at 1 µM
[16] = biological target: Ribosomal protein S6 kinase alpha-2 (Homo sapiens) (UniProt Q15349); conditions: at 10 µM
[17] = biological target: Ribosomal protein S6 kinase alpha-6 (Homo sapiens) (UniProt Q9UK32); conditions: at 1 µM
[18] = biological target: Ribosomal protein S6 kinase alpha-6 (Homo sapiens) (UniProt Q9UK32); conditions: at 10 µM
[19] = biological target: Mitogen-activated protein kinase 14 (Homo sapiens) (UniProt Q16539); conditions: at 1 µM
[20] = biological target: Mitogen-activated protein kinase 14 (Homo sapiens) (UniProt Q16539); conditions: at 10 µM

Chain of Proto-oncogene tyrosine-protein kinase ROS (Homo sapiens) (P08922 whole entry): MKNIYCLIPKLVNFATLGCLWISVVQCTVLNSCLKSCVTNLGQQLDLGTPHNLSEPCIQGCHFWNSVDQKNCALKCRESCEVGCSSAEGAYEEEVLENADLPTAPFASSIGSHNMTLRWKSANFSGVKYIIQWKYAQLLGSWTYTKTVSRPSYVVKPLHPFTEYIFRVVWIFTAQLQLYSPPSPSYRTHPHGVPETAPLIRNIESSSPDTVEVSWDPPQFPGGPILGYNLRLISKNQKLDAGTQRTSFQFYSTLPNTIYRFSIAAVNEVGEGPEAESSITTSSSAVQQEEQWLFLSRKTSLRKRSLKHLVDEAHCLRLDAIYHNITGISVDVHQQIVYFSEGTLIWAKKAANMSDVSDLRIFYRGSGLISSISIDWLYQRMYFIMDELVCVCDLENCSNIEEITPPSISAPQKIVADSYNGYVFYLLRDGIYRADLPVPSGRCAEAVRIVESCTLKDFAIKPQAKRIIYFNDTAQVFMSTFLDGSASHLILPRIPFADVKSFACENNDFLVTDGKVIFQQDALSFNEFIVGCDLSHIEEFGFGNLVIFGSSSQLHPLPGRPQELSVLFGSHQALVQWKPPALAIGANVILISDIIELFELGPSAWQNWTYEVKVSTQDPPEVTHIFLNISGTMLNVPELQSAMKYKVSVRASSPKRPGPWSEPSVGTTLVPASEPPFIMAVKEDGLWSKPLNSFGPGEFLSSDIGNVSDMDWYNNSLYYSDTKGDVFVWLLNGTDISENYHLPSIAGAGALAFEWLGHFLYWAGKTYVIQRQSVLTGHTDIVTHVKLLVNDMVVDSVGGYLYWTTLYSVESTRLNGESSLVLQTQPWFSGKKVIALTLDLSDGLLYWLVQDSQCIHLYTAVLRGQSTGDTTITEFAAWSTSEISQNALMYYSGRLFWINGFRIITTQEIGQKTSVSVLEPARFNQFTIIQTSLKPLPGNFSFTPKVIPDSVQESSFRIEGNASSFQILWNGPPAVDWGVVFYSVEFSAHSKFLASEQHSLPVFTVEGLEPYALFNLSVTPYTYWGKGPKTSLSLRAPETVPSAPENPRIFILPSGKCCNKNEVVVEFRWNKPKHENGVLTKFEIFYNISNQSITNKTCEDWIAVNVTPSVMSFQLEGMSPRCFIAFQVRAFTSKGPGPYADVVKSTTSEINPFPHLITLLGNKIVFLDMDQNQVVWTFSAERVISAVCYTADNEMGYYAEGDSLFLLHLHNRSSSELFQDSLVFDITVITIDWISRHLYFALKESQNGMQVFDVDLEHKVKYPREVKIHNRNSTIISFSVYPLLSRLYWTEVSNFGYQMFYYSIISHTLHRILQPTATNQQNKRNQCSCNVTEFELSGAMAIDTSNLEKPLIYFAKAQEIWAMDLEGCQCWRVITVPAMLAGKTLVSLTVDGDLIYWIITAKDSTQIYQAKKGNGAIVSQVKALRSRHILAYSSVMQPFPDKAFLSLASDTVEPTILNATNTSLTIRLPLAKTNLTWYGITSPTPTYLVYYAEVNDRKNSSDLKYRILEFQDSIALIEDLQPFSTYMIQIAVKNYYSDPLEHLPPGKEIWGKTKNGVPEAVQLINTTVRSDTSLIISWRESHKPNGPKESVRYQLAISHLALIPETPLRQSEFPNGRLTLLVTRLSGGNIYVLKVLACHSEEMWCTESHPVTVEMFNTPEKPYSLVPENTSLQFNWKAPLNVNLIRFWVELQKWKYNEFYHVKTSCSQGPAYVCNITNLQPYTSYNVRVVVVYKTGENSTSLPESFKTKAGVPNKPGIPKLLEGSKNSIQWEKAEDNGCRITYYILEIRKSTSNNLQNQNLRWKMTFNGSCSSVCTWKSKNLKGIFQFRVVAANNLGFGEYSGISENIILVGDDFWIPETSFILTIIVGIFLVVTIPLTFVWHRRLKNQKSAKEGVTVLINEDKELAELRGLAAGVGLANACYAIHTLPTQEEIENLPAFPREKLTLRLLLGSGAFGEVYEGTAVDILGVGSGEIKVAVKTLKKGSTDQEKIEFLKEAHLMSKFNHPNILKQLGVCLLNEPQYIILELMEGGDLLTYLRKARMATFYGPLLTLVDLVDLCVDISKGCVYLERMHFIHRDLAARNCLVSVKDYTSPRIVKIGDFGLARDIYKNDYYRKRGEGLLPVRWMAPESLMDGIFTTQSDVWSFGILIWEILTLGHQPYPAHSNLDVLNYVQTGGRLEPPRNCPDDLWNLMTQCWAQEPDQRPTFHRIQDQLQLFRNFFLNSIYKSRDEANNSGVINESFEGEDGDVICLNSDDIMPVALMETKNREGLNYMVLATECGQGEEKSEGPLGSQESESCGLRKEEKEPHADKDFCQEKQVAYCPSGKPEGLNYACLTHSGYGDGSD
Chain of Ribosomal protein S6 kinase alpha-2 (Homo sapiens) (Q15349 whole entry): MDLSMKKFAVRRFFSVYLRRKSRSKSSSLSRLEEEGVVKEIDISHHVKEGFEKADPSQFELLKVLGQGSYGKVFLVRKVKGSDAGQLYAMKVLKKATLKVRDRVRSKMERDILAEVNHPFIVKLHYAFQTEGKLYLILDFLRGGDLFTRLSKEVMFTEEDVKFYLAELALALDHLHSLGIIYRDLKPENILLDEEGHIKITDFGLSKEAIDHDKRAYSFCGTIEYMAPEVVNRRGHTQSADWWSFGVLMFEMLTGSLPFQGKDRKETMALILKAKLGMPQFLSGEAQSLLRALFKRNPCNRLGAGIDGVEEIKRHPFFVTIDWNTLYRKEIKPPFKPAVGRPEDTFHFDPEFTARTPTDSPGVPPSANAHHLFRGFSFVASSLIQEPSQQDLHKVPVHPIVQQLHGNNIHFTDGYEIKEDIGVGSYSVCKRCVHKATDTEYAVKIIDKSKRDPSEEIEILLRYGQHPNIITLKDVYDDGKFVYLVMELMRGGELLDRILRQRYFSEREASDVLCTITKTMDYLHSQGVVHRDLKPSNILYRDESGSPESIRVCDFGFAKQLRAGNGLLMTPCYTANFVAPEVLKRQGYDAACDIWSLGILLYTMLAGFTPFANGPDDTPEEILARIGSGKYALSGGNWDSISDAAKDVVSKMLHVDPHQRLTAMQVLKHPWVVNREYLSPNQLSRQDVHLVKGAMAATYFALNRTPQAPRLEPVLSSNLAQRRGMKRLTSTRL
Chain of Macrophage-stimulating protein receptor (Homo sapiens) (Q04912 25-304 limits assumed): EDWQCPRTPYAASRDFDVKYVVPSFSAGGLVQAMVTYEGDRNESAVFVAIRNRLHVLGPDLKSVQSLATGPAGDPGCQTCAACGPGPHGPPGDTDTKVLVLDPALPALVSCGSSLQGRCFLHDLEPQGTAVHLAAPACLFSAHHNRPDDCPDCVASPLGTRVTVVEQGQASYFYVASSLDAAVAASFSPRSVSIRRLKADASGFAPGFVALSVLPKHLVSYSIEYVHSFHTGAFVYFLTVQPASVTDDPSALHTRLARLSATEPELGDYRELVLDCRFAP
Chain of Macrophage-stimulating protein receptor (Homo sapiens) (Q04912 310-1400 limits assumed): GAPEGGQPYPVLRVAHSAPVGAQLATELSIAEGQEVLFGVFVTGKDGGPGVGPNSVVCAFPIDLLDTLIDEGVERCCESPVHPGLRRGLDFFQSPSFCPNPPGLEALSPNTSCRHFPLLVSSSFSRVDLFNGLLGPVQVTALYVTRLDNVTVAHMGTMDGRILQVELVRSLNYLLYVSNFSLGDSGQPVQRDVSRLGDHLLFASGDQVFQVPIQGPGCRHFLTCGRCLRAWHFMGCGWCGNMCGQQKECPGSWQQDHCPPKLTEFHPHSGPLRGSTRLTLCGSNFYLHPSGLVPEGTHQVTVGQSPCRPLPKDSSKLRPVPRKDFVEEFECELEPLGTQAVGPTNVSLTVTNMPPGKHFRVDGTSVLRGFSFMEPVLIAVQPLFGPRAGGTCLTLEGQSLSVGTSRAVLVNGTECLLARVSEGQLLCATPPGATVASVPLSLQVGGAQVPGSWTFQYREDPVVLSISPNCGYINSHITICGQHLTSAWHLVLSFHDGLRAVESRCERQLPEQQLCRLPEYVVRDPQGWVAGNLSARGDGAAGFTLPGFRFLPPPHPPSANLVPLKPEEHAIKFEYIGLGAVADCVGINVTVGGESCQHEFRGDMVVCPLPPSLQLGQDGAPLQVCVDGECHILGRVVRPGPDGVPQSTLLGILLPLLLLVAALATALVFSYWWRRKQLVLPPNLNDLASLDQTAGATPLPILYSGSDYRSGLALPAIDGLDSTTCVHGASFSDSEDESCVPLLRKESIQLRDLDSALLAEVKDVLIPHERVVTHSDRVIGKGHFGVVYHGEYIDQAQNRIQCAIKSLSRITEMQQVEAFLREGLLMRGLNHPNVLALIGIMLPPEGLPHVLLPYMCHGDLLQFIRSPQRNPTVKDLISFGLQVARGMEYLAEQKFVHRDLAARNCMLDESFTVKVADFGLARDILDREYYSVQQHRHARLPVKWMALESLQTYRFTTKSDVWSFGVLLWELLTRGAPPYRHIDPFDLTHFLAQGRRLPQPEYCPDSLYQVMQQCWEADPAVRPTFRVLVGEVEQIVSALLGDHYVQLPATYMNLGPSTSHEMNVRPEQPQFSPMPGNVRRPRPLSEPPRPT
Chain of Mitogen-activated protein kinase 14 (Homo sapiens) (Q16539 whole entry): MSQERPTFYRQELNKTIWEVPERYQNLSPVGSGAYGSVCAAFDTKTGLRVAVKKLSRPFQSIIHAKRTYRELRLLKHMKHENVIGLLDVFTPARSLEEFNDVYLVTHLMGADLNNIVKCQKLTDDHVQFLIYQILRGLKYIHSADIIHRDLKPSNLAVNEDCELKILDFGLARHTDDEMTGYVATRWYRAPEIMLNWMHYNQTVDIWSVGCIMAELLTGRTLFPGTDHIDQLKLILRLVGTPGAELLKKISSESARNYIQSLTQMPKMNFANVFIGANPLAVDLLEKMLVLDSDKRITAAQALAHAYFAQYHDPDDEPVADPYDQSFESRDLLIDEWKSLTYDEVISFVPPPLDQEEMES

Compound | residual activity [1] [%] | residual activity [2] [%] | residual activity [3] [%] | residual activity [4] [%] | residual activity [5] [%] | residual activity [6] [%] | residual activity [7] [%] | residual activity [8] [%] | residual activity [9] [%] | residual activity [10] [%] | residual activity [11] [%] | residual activity [12] [%] | residual activity [13] [%] | residual activity [14] [%] | residual activity [15] [%] | residual activity [16] [%] | residual activity [17] [%] | residual activity [18] [%] | residual activity [19] [%] | residual activity [20] [%]
O=C(CCCc1ccc(-c2ccccc2F)cc1)Nc1ccc(O)cc1 | 106 | 96 | 91 | 86 | 85 | 92 | 103 | 100 | 102 | 102 | 90 | 89 | 111 | 129 | 97 | 86 | 104 | 96 | 91 | 59
CC(C)(C)c1nc2c3ccc(F)cc3c3c(=O)[nH]ccc3c2[nH]1 | 57 | 58 | 18 | 36 | – | – | – | – | 75 | – | 65 | 55 | – | – | 25 | 7 | 42 | 37 | 73 | 69
Nc1ncnc2c1cnn2-c1ccccc1 | 92 | 66 | 101 | 91 | – | 80 | – | – | 90 | 93 | – | 88 | – | – | – | 84 | – | – | 83 | –
COc1cc2ncnc(Nc3cccc(Cl)c3)c2cc1OC | 103 | 87 | 39 | 6 | 116 | 83 | 100 | 105 | 62 | 15 | – | – | 102 | 59 | 87 | 47 | 123 | 64 | 56 | 25
NC(=O)Nc1sc(-c2ccc(F)cc2)cc1C(N)=O | 89 | 53 | 30 | 1 | 73 | 56 | 91 | 94 | 91 | 41 | 85 | 33 | 33 | 9 | 30 | 7 | – | – | 91 | 77
O=S(=O)(c1cccc2cnccc12)N1CCCNCC1 | 25 | 4 | 53 | 39 | – | – | – | – | – | 123 | 84 | 47 | – | – | – | – | 85 | 49 | – | –
CCCCc1c(-c2ccc(O)cc2)[nH]c2nccnc12 | 96 | 94 | 45 | 48 | – | – | 93 | 82 | 100 | 99 | – | – | 42 | 29 | 68 | 44 | 86 | 84 | 100 | 88
Nc1n[nH]c2nc3ccccc3nc12 | 94 | 84 | 100 | 82 | – | – | – | – | 99 | 100 | 118 | 87 | 65 | 54 | 93 | 77 | 83 | 71 | 90 | 97
O=C1C(Cl)=C(N2C(=O)CCC2=O)C(=O)c2ccccc21 | 45 | 16 | 102 | 86 | 92 | 81 | 101 | 97 | – | – | 120 | 131 | 73 | 75 | – | – | 92 | 99 | 86 | 92
Nc1ncnc2c1c(-c1ccc(Oc3ccccc3)cc1)cn2C1CCCC1 | 90 | 70 | 0 | -1 | 92 | 55 | 88 | 82 | 59 | 14 | 123 | 39 | 65 | 37 | 106 | 69 | 91 | 76 | 86 | 63
CC(C)[C@H](CO)Nc1nc(Nc2cc(N)cc(Cl)c2)c2ncn(C(C)C)c2n1 | 91 | 52 | 83 | 21 | 96 | 62 | – | – | 84 | 53 | 32 | 6 | – | – | – | – | 18 | 6 | – | 95
CCCC(=O)Oc1ccc2[nH]c(C(=O)c3cc4ccccc4[nH]3)cc2c1 | 93 | 83 | 94 | – | 102 | 74 | 86 | 90 | 92 | 98 | 129 | 99 | 122 | 93 | 102 | 90 | – | – | 79 | 81
O=C1Nc2ccc(Cl)cc2/C1=C/c1cc(Cl)c(O)c(Cl)c1 | 96 | 65 | 91 | 77 | 61 | 57 | 92 | 90 | 71 | 57 | 94 | 29 | 68 | 20 | 88 | 36 | 77 | 55 | 54 | 10
c1ccc(-c2cnc(Nc3ccc(OCCN4CCCC4)cc3)s2)cc1 | 110 | 81 | – | 37 | – | – | – | 80 | – | – | 121 | 66 | 56 | 36 | – | – | 72 | 58 | – | –
CCN1/C(=C/C(C)=O)Sc2ccc(OC)cc21 | 78 | 73 | – | – | – | – | – | – | – | – | – | – | – | – | 77 | 57 | – | – | – | –
Nc1nc(Nc2ccc(S(N)(=O)=O)cc2)nn1C(=O)c1c(F)cccc1F | 16 | 3 | – | – | 81 | 33 | 101 | 82 | 81 | 28 | 28 | 8 | 32 | 8 | 19 | 4 | 27 | 2 | – | –
O=c1cc(N2CCOCC2)oc2c(-c3ccccc3)cccc12 | 100 | 73 | – | – | 64 | 65 | – | – | – | – | 138 | – | 69 | 55 | – | – | – | – | – | –
N#C/C(=C\c1ccc(O)c(O)c1)C(=O)NCc1ccccc1 | 103 | 78 | – | – | – | – | – | – | – | – | – | 102 | 67 | 45 | 122 | – | – | – | 72 | 102
CCCCc1c(-c2ccc(OC)cc2)[nH]c2nccnc12 | 79 | – | 45 | 63 | 85 | 103 | – | 88 | 107 | 105 | 122 | 109 | 55 | 52 | 70 | 70 | 89 | 100 | – | –
CC(C)c1nn(-c2c(Cl)cccc2Cl)c2nc(Cc3ccc(OCCO)cc3)[nH]c(=O)c12 | 98 | 96 | 103 | 92 | 88 | 92 | 106 | 88 | 103 | 104 | 105 | 56 | 46 | 29 | 88 | 47 | 71 | 49 | 92 | 82
NC(=O)c1cccc(-c2cc(Nc3ccc(OC(F)(F)F)cc3)ncn2)c1 | 125 | 94 | – | 87 | – | – | – | – | – | – | – | 94 | 57 | 40 | – | – | – | – | – | –
Cn1c2ccccc2c2c3c(c4c5ccccc5n(CCC#N)c4c21)CNC3=O | 43 | 31 | -1 | 1 | – | – | 1 | 3 | – | – | 7 | 4 | 1 | 1 | 0 | -1 | 4 | 4 | – | –
O=C(NC(NC(=S)Nc1ccc(F)c([N+](=O)[O-])c1)C(Cl)(Cl)Cl)C(c1ccccc1)c1ccccc1 (stereo not given) | 99 | 102 | – | – | 88 | 93 | 103 | 94 | – | – | – | – | – | – | – | – | 80 | 94 | – | –
COc1cc2nccc(Oc3ccc(NC(=S)NC(=O)c4ccccc4C)cc3)c2cc1OC | 87 | 70 | 75 | 78 | 30 | 0 | 79 | 52 | 45 | 18 | 96 | 81 | 70 | 19 | – | – | 88 | 123 | 82 | 68
COc1ccc(Cl)cc1NC(=O)Nc1cc(C)nc2ccccc12 | 96 | 79 | 93 | 87 | – | – | 96 | 92 | – | – | – | – | – | – | – | – | – | – | 82 | 91
Cn1sc(=O)n(Cc2ccccc2)c1=O | 91 | 83 | 94 | 94 | 81 | 75 | 79 | 80 | – | – | – | – | 49 | 65 | 99 | 97 | 95 | 93 | 87 | 87
CC(C)(C)n1nc(Cc2cccc3ccccc23)c2c(N)ncnc21 | 104 | 77 | 11 | 1 | 110 | 77 | 96 | 94 | 87 | 73 | 107 | 65 | 112 | 80 | 99 | 85 | 113 | 77 | 41 | 7
CSc1nc(-c2ccc(F)cc2)c(-c2ccnc(NC(C)c3ccccc3)c2)[nH]1 (stereo not given) | 101 | 96 | 66 | 28 | 98 | 83 | – | – | 100 | 99 | 82 | 74 | 81 | 50 | 40 | 42 | 86 | 69 | -1 | 0
